A647 fluor: A647 region autofluorescence; Compound fluorescence, A647 channel (570/671 nm), Tris buffer; max dye-equivalent concentration, M; 59,000 tested, under 10 active;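 note: values scaled relative to a standard on each plate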
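Buffer was dispensed, compounds and Alexa 647 standards were pin-transferred, and plates sat 15 min at room temperature. Intensity at 570/671 nm was then converted to dye-equivalent concentration using the plate's A647 standard curve.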
TexasRed autofl: compound fluoresces in the Texas Red spectral region; AID 587; max dye-equivalent concentration, M; Compound fluorescence, Texas Red channel, 547/618 nm; hits give high values; actives 0.06% (n = 59,000); in the data active = max dye-equivalent concentration above about 10 nM; inconclusive = between about 1.1 nM and that limit
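Pin-transferred compounds and Texas Red standards go into 100 mM Tris buffer, pH 8.0. After 15 min at room temperature, plates are imaged with 547/618 nm filters. Each value is a dye-equivalent concentration derived from the per-plate dye curve.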
Rhodamine autofl: rhodamine region autofluorescence; Rhodamine-region fluorescence, 547/598 nm, Tris buffer; hits give high values; max dye-equivalent concentration, M; actives 0.05% (n = 59,000); in the data active = max dye-equivalent concentration above about 11 nM; inconclusive = between about 1.1 nM and that limit
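qHTS spectral profiling of compounds without any target or enzyme present, in pH 8.0 Tris buffer; plates were read after a 15-minute room-temperature incubation using the rhodamine-region filter set.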
A488 fluor: A488 region autofluorescence. compound autofluorescence, A488 spectral region, dye equivalency; Compound Type: qHTS ECL - MLSMR. max dye equivalency, M. actives 0.1% (n = 59,000). AID 591
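Read-out: relative fluorescence at 480/540 nm, expressed as Alexa 488 dye-equivalent concentration from a six-point A488 standard included per plate. Conditions: 100 mM Tris, pH 8.0; 15 min incubation, room temperature.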
Fluorescein fluor: fluorescein region autofluorescence. max fluorescein-equivalent concentration, M. Compound autofluorescence, 480/540 nm, fluorescein-equivalent; hits give high values. actives 0.91% (n = 59,000); in the data active = max fluorescein-equivalent concentration above about 10 nM; inconclusive = between about 1.1 nM and that limit
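Tris 100 mM pH 8.0; 15 min RT; CCD read, ex 480/em 540 nm. Output: fluorescein-equivalent concentration per compound concentration, from six-point dye series on each plate.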
Resorufin fluor: compounds fluorescent in resorufin spectral region; actives 0.04% (n = 59,000); Compound fluorescence, resorufin region 547/598 nm, buffer; hits give high values; max dye-equivalent concentration, M; AID 588
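Read-out: intrinsic compound fluorescence at ex 547/em 598 nm after 15 min at RT in pH 8.0 Tris (100 mM). Values expressed as resorufin-equivalent concentration from per-plate standard series.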
* = called active by the depositor; i = inactive; u = inconclusive; ! = repeats disagree. An excerpt weighted towards active compounds, which were near 0.9% of everything screened. Unless noted, the rule behind the calls is not given here.

SMILES	A647 fluor	TexasRed autofl	Rhodamine autofl	A488 fluor	Fluorescein fluor	Resorufin fluor
COCCNc1ncnc2ccc(-c3ccc(C(=O)N(C)C)cc3)cc12	3.2e-08	i	i	i	u	i
O=C1CNCCCN2CCN(CCCNCC(=O)Nc3ccc(cc3)S(=O)(=O)c3ccc(cc3)NC(=O)CNCCCN3CCN(CCCNCC(=O)Nc4ccc(cc4)S(=O)(=O)c4ccc(cc4)N1)CC3)CC2	1e-09	i	i	i	i	i
C[C@@]12C(=O)OC(=O)[C@@]1(C)[C@H]1CC[C@@H]2O1	3.7e-09	u	i	i	u	i
CCCCc1cc(=O)oc2c(CN(C)C)c(O)ccc12	2.7e-08	i	i	i	u	i
Cc1cc(C)c(/C=C2/C(=O)Nc3ccccc32)[nH]1	6.6e-08	i	u	i	2.3e-08M*	i
COC(=O)c1c(=O)n(O)c2ccc(OC)cc2[n+]1[O-]	2e-09	i	i	u	3.6e-08M*	i
N#Cc1c(N2CCCCC2)nc(N2CCCCC2)c2c1CCN(Cc1ccccc1)C2	1.3e-09	i	i	u	4.8e-08M*	i
Cc1cc(-c2nnc(-c3cc4ccccc4oc3=O)o2)c(C)n1-c1ccccc1	1e-09	i	i	i	i	i
CCOc1ccc(/C=c2\sc3nc(-c4ccco4)nn3c2=O)cc1OCC	7.2e-09	i	i	u	1.2e-07M*	i
Clc1ccc([C@@H](c2ccccc2Cl)C(Cl)Cl)cc1	8.6e-09	u	i	i	i	i
CCNc1ncc2nc(-c3cccs3)c(=O)n(CCC#N)c2n1	1e-09	i	i	i	1.4e-08M*	i
CC1(C)CCC[C@@]2(C)[C@@H]1CC[C@]1(C)OC(=O)C[C@@H]21	1e-09	i	i	i	i	i
C[C@@H]1C[C@@]2(C)Oc3ccccc3[C@H]3OC[C@]1(COC(=O)Nc1ccccc1)[C@@H](C)[C@@H]32	5.4e-09	u	i	i	i	i
COc1cccc2c1C(=O)c1c(O)c3c(c(O)c1C2=O)C[C@](O)(C(C)=O)C[C@H]3O[C@@H]1C[C@H](N)[C@H](O)[C@H](C)O1	7e-09	5.9e-08M*	6e-08M*	u	2e-07M*	4.5e-08M*
COc1cc2cc3c4c(cc(OC)c(OC)c4c2cc1OC)CCN3C	4.3e-09	u	i	i	i	i
Cn1c(CN2CCCCC2)c(C#N)c2ccccc21	1e-09	i	i	i	2.5e-08M*	i
CCOC(=O)C1=C(C)NC(C)=C(C(=O)OC)[C@H]1c1cccc(Cl)c1Cl	1e-08	i	i	i	u	i
C=CCn1c(=S)[nH]c2ccc(Br)cc2c1=O	7.9e-09	i	i	i	1.9e-08M*	i
Cc1cc2c(c(=O)o1)C1(C(=O)N(CC(=O)O)c3ccccc31)C(C#N)=C(N)O2 (stereo not given)	1.2e-08	i	i	i	1.3e-08M*	i
O=C(CCc1ccc(O)cc1)c1c(O)cc(O)cc1O[C@@H]1O[C@@H](CO)[C@@H](O)[C@@H](O)[C@H]1O	4.3e-09	i	i	i	i	i
COc1ccc2c(C)cc(SCC(=O)N3CCOCC3)nc2c1	3.7e-08	i	i	u	5.9e-08M*	i
O=c1c(-c2cc(F)cc(F)c2)nc2cnc(N3CCNCC3)nc2n1-c1ccccc1	5e-09	i	i	i	i	i
CC(C)[C@H](CO)Nc1nc(Nc2cccc(Cl)c2)c2ncn(C(C)C)c2n1	3.6e-08	i	i	i	u	i
Cc1c(N=C2Nc3cccc4cccc2c34)c(=O)n(-c2ccccc2)n1C	2.7e-09	i	i	u	1.5e-07M*	i
CCOC(=O)N1CCN(c2nc3ccccc3nc2C(C#N)C(=O)NCCc2ccccc2)CC1 (stereo not given)	1e-09	i	i	i	1.1e-08M*	i
SMILES	A647 fluor	TexasRed autofl	Rhodamine autofl	A488 fluor	Fluorescein fluor	Resorufin fluor
O=c1oc2c(CN3CCCCCC3)c(O)ccc2cc1-c1nc2ccccc2[nH]1	1e-09	i	i	1.4e-07M*	3e-06M*	i
Cn1ncc(N=Cc2ccccc2O)c1C(=O)Nc1ccccc1	7.6e-08	i	i	i	i	i
CN(C)CCCOc1nn(Cc2ccccc2)c2ccccc12	2.3e-08	i	i	i	1.9e-08M*	i
CCCn1c(=NC(=O)c2ccco2)c(C(=O)OCC)cc2c(=O)n3ccccc3nc21	1e-09	i	i	i	i	i
CCN(CC)CCC[C@H](C)Nc1c2ccc(Cl)cc2nc2ccc(OC)cc12	3.4e-08	i	i	u	9e-08M*	i
CCOC(=O)C1CCCN(c2nc3ccccc3nc2C(C#N)C(=O)NCc2ccccc2)C1 (stereo not given)	1e-09	i	i	5e-08M*	8.6e-07M*	i
COc1ccc(C2C3=C(CC(C)(C)CC3=O)Nc3c2c(=O)[nH]c(=O)n3Cc2ccccc2)cc1OC (stereo not given)	5.3e-08	i	i	i	1.1e-08M*	i
c1cncc(-c2cncnc2NC2CCNCC2)c1	3.7e-08	i	i	i	1.4e-08M*	i
CCNC(=O)[C@@H]1O[C@@H](n2cnc3c(NCc4ccccc4)ncnc32)[C@@H](O)[C@H]1O	4.6e-09	i	i	i	i	i
Cc1ccc([C@@]2(C)CC/C(=N/N=C3\CC[C@](C)(c4ccc(C)c(C)c4)c4cc(C)c(C)cc43)c3cc(C)c(C)cc32)cc1C	1e-09	i	i	i	i	i
CCOC(=O)c1n[nH]c2ccccc12	4e-08	i	i	i	u	i
Cc1ccccc1-n1c(=O)/c(=C\c2ccco2)s/c1=C(/C#N)C(=O)Nc1ccccc1	1e-09	i	i	i	1.4e-08M*	i
Nc1c(S(=O)(=O)O)cc(Nc2cccc(S(N)(=O)=O)c2)c2c1C(=O)c1ccccc1C2=O	1e-09	u	i	i	u	i
O=S(=O)(Nc1nc2ccccc2nc1N1CCN(c2ccccn2)CC1)c1ccc(Cl)cc1	1e-09	i	i	i	1.7e-08M*	i
O=C(CC1NC(=O)NC1=O)Nc1cccc2ccccc12 (stereo not given)	1e-09	i	i	u	4.3e-08M*	i
O=C(O)[C@@H]1[C@@H](C(=O)NCc2ccncc2)[C@@H]2C=C[C@@H]1O2	1.7e-08	i	i	i	u	i
Cc1ccc(-c2cc(-c3nnc(SCC(=O)N(C)CCC#N)n3N)c3ccccc3n2)cc1	1.1e-09	i	i	i	1.1e-08M*	i
CCc1cc2c(=O)c(-c3ccc4c(c3)OCCO4)coc2cc1OC(=O)c1ccco1	1e-09	i	i	i	i	i
CN(C)CC[C@H](c1ccc(Cl)cc1)c1ccccn1	9.6e-09	u	i	i	1.3e-08M*!	i

From PubChem BioAssay
